Screens deposited in PubChem by Sanford-Burnham Center for Chemical Genomics.
CYP2C19 inhib = human CYP2C19 inhibition. inhibition, % at 5 µM. AID 778. CYP2C19 Supersomes, luciferin-H EGE luminescence, 30 min. 96,000 tested, 21% active;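 active = CYP2C19 inhibition above a set limit at 5 µM in the primary screen, cut at about 50% in these data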;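 note: plate controls were negative control wells for no effect and 2.5 mM tranylcypromine positive control for full effect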
Mac1 fbg enh = increases human CD11b/CD18 adhesion to fibrinogen | AID 1499 | P05107+P11215 | 93,000 tested, 0.07% active | K562 CD11b/CD18 adhesion to fibrinogen, ATPlite luminescence | activation, % at 10 µM;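 active = 10 µM primary screen giving 50% or more activity, confirmed by 40% or more on retest at that dose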
Target sequence (P05107 whole entry, looked up, other chains not shown): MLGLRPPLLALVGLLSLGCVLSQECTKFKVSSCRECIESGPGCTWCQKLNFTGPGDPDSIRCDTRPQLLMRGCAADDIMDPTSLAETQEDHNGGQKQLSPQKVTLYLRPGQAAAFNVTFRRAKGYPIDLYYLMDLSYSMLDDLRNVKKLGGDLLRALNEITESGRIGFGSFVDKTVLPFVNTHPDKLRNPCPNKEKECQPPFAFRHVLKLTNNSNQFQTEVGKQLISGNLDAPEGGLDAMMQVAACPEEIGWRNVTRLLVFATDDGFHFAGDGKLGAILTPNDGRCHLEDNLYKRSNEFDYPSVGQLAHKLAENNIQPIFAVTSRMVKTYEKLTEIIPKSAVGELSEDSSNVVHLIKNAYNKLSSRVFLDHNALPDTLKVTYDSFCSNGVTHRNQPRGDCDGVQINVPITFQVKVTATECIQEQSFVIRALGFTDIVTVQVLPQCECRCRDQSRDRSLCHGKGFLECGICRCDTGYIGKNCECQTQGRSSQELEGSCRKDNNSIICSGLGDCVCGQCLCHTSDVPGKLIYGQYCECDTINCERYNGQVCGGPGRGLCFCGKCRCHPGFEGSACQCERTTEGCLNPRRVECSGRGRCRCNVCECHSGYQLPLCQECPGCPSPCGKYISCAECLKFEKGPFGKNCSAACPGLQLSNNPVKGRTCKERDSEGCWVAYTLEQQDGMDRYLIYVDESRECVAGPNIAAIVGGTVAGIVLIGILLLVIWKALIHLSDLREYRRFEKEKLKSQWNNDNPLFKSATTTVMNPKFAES
CYP2C19 activ = increases human CYP2C19 enzyme activity | AID 1025 | activation factor at 5 µM | P33261 | 96,000 tested, under 10 active | recombinant CYP2C19, luciferin-H EGE luminescence; stronger effect = higher value; 0 = fully inhibited enzyme, 1 = untreated enzyme;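 active = activation factor of at least 2 at 5 µM in the primary screen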;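 note: 0 = wells with 2.5 mM tranylcypromine and 1 = vehicle-only wells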
CD11b adhes inh = blocks human CD11b/CD18 adhesion to fibrinogen; K562 CD11b/CD18 adhesion to fibrinogen, ATPlite luminescence; Mn2+ added to activate the integrin; inhibition, % at 10 µM; 93,000 tested, 0.54% active;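 active = primary inhibition of 50% or more at 10 µM, then 40% or more on retest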
CYP2C9 inhib = inhibitors of human CYP2C9. P11712. CYP2C9 Supersomes, luciferin-H conversion, luminescence. inhibition, % at 5 µM. 96,000 tested, 20% active. AID 777;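 active = blocking of liver enzyme CYP2C9 beyond about 50% at 5 µM, limit read from the data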
CYP2C9 act = activators of human CYP2C9 | 96,000 tested, 1.4% active | activation factor at 5 µM | recombinant CYP2C9, luciferin-H conversion, luminescence; stronger effect = higher value; factor 1 = untreated enzyme, 0 = blocked;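 active = activation factor of 2 or more for CYP2C9 at a 5 µM dose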;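 note: 0 = sulfaphenazole-blocked wells and 1 = vehicle-only wells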
The depositor's hits bear a star; . = not tested or not shown. Hits are enriched below; roughly 28% of the tested compounds scored in any of these assays.

SMILES	CYP2C19 inhib	Mac1 fbg enh	CYP2C19 activ	CD11b adhes inh	CYP2C9 inhib	CYP2C9 act
O=C(COc1cccc(C(F)(F)F)c1)NCCCN1CCCC1=O	16	-2	0.8	-2	26	0.7
COc1ccc(N(CC(=O)Nc2ccc3c(c2)OCCO3)S(=O)(=O)c2cccnc2)cc1	25	2	0.8	-4	48	0.5
Clc1ccc(-c2cn3nc4c(nc3n2)CCCC4)cc1	17	10	0.8	39	7	0.9
Cc1cc(C)cc(COn2ccnc2)c1	69*	-4	0.3	-7	46	0.5
CCn1c2ccccc2c2cc(NC(=O)c3ccc(Br)o3)ccc21	77*	12	0.2	-30	1	1
CCOc1ccc(N/C(=C(/C(Cl)=C(Cl)Cl)[N+](=O)[O-])n2cncn2)cc1	61*	-1	0.4	-10	68*	0.3
CS(=O)(=O)N1CCN(c2ccc([N+](=O)[O-])c(NCCN3CCOCC3)c2)CC1	9	6	0.9	-10	3	1
Nc1nc2c(s1)CCc1c-2cnn1-c1ccccc1	53*	-4	0.5	12	29	0.7
COc1cc(C2N(c3cccc(Cl)c3)C(=O)C3CCCN32)cc(OC)c1OC (configuration not stated)	43	-2	0.6	-8	17	0.8
O=C(NCc1ccco1)C1CCN(C(=O)c2cc3sccc3n2Cc2ccc(F)cc2)CC1	86*	8	0.1	0	98*	0
Cc1ccc(CNC(=O)CN(C)S(=O)(=O)c2cccc3nsnc23)cc1	59*	1	0.4	-12	24	0.8
Fc1ccc(N/N=C/C=C/c2ccccc2)c(F)c1	.	4	.	-3	.	.
CCN1CCN(c2nc3c(c(=O)n(C)c(=O)n3C)n2CCSc2nccc(C)n2)CC1	-2	-1	1	-7	8	0.9
Cc1ccc(C2C3=C(CC(C)(C)CC3=O)Nc3[nH]c(=S)[nH]c(=O)c32)cc1 (configuration not stated)	40	-1	0.6	-2	70*	0.3
O=C(CCc1ccc(S(=O)(=O)NCCc2ccccc2)cc1)Nc1ccc2c(c1)OCCO2	.	-2	.	17	.	.
O=C(CN1CCN(C2CCCCC2)CC1)NCCC1=CCCCC1	16	.	0.8	.	21	0.8
C/C(=N/OC(=O)c1c(F)cccc1F)c1nccs1	14	-5	0.9	-54	-10	1.1
C1=C(c2ccccc2)Nc2nnnn2C1c1cccs1 (configuration not stated)	29	-3	0.7	-21	28	0.7
N#Cc1c(-c2ccccc2)nc2n(-c3ccccc3)nc(C(=O)Nc3ccccc3)n2c1=O	20	4	0.8	-4	41	0.6
COc1ccc(NC(=O)CSc2nnc(-c3cccnc3)n2Cc2ccco2)c(OC)c1	37	-4	0.6	2	49	0.5
O=C1CCCN1CC(CN1CCOCC1)Sc1nc2ccccc2c(=O)n1-c1ccccc1 (configuration not stated)	88*	2	0.1	-3	93*	0.1
COCc1cc(C)nc(N2CCNCC2)c1C#N	-9	1	1.1	1	-15	1.1
COc1cc(SC)ccc1C(=O)NCc1ccc(C)cc1	91*	.	0.1	.	-17	1.2
COC(=O)CCC(=O)Nc1cccc(Br)c1	12	-1	0.9	-15	2	1
CC(C)CNC(=O)NC1C(NC(=O)NCC(C)C)N(C)C(=O)N1C (configuration not stated)	-16	-1	1.2	6	-16	1.2
SMILES	CYP2C19 inhib	Mac1 fbg enh	CYP2C19 activ	CD11b adhes inh	CYP2C9 inhib	CYP2C9 act
O=S(=O)(NCCOc1ccccc1)c1ccc2ccccc2c1	2	-3	1	-4	-105	2.1*
CN1CCN(c2nc3c(c(=O)n(C)c(=O)n3C)n2CC(=O)C23CC4CC(CC(C4)C2)C3)CC1	-11	-5	1.1	9	-21	1.2
COc1ccc2nc(SCC(=O)Nc3ccc4sc(C)nc4c3)c(C#N)cc2c1	25	146	0.8	-46	45	0.5
O=C(CC1CCCCC1)N1CCN(c2ccccn2)CC1	54*	0	0.5	8	62*	0.4
CCOc1cc(-c2noc(-c3ccncc3)n2)cc(Br)c1OC	76*	-2	0.2	-4	32	0.7
CCn1c(SCC(=O)c2ccc3c(c2)OCCO3)nnc1C(C)C	94*	5	0.1	-8	11	0.9
C=CCn1c(SCc2c(C)noc2C)nnc1C1COc2ccccc2O1 (configuration not stated)	33	-2	0.7	0	61*	0.4
Cc1ccc(NC(=O)CSc2nnc(-c3ccncc3)n2N)cc1C	29	4	0.7	-11	53*	0.5
COc1cc2c(O)c3c(c(-c4ccc5c(c4)OCO5)c2cc1OC)C(=O)OC3	19	.	0.8	.	68*	0.3
Cc1ccc(Cn2ccc(=O)c(Cc3c(Cl)cccc3Cl)c2C)cc1	39	3	0.6	-2	30	0.7
O=C1Nc2ccc(S(=O)(=O)N3CCCC3C(=O)O)c3cccc1c23 (configuration not stated)	-1	0	1	-14	-3	1
Cc1cc(-c2nsc(=O)o2)c(S(C)(=O)=O)s1	10	.	0.9	.	17	0.8
CCOC(=O)Nc1cccc(OCC(=O)Nc2ccccc2OCC)c1	88*	-3	0.1	8	-33	1.3
CC(C(=O)Nc1ccc2c(c1)OCO2)N(c1ccc(Cl)cc1)S(C)(=O)=O (configuration not stated)	98*	-5	0	2	93*	0.1
CC(=O)c1c(C(C)=O)c(C)n(-c2ccc(N)c(C)c2)c1C	25	3	0.7	-7	42	0.6
COc1ccc(S(=O)(=O)Nc2ccc(C)cc2)cc1OC	97*	7	0	-24	62*	0.4
COc1ccc(OC)c(C(C)NC(C)=O)c1 (configuration not stated)	-10	-3	1.1	-9	-15	1.2
CCOC(=O)C1CCN(C(=O)/C=C/c2ccc(OC)cc2)CC1	87*	-4	0.1	1	44	0.6
C=CCn1c2ccccc2c2nnc(SCC(=O)Nc3cc(C)on3)nc21	28	-3	0.7	-27	55*	0.4
O=C(COC(=O)Cc1ccc(Cl)cc1)Nc1ccc(OC(F)F)cc1	.	7	.	4	.	.
Cc1cn(C2CC3OCC3O2)c(=O)[nH]c1=O (configuration not stated)	-1	-2	1	-20	3	1
Cc1ccc(Nc2c([N+](=O)[O-])ccc3c2=NC2(CCCCC2)N=3)cc1	7	.	0.9	.	32	0.7
